Source: PubChem BioAssay (Tox21)
Values joined by “and” are separate entries in the source; they are usually repeats but may differ in a detail not shown here. Equal values may be shown once. The source holds several records for some structures; these can differ, active in one and inactive in another. Active and inactive are the calls of the source. A call without a number means that no potency is given here. Unless noted, the call rests on the fitted dose curve; in most records, active means well fitted curve in the direction sought with a large enough effect in the repeat runs; inconclusive means weak or mixed curves; inactive means no such curve, though single readings can be large; an effect the other way counts as inactive or inconclusive.

Assays:
[1] = qHTS assay to test for compound auto fluorescence at 535 nm (green) in HEK293 cells (AID 720680)
[2] = qHTS assay to test for compound auto fluorescence at 460 nm (blue) in HEK293 cell free culture (AID 720681)
Summary of the method: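 Test compounds were pinned into cell-free culture medium (DMEM with 10% FBS) and fluorescence was read directly at Ex/Em 405/460 nm. Signals were expressed as fluorescence equivalents of triamterene, with DMSO vehicle as control.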

[3] = qHTS assay to test for compound auto fluorescence at 535 nm (green) in HEK293 cell free culture (AID 720682)
Summary of the method: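 Each library compound, or DMSO control, is added by pintool to medium alone, comprising DMEM and 10% FBS. Emission at 535 nm following 485 nm excitation is quantified against fluorescein.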

[4] = qHTS assay to test for compound auto fluorescence at 590 nm (red) in HEK293 cell free culture (AID 720683)
Summary of the method: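 Tox21 10K library compounds were pinned into cell-free DMEM with 10% FBS and fluorescence was read at excitation 540 nm. Activity is expressed as Rose Bengal sodium equivalency.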

[5] = qHTS assay to test for compound auto fluorescence at 590 nm (red) in HepG2 cell free culture (AID 720684)
Summary of the method: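 Measured in medium alone (MEM containing 10% FBS) following pintool addition of compound; emission at 590 nm with 540 nm excitation, referenced to Rose Bengal sodium.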

[6] = qHTS assay to test for compound auto fluorescence at 460 nm (blue) in HepG2 cell free culture (AID 720685)
Summary of the method: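 Compound (23 nL) or DMSO pinned into cell-free MEM with 10% FBS; blue fluorescence read at 405/460 nm excitation/emission, expressed as auto-fluorescence equivalency to triamterene.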

[7] = qHTS assay to test for compound auto fluorescence at 535 nm (green) in HepG2 cell free culture (AID 720686)
[8] = qHTS assay to test for compound auto fluorescence at 460 nm (blue) in HepG2 cells (AID 720687)
Summary of the method: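 Cells (2,000/well in MEM with 10% FBS) attached overnight at 37 C, then were exposed to compound or DMSO for 1 hr at 37 C, 5% CO2. Fluorescence read at Ex/Em 405/460 nm, expressed as triamterene-equivalent signal.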

[9] = target: Glucocorticoid receptor (Homo sapiens) (UniProt P04150); test: qHTS assay to identify small molecule agonists of the glucocorticoid receptor (GR) signaling pathway (AID 720691; active means well fitted activation curve with a large enough effect in the signal ratio in the repeat runs, not every such curve was filed as active; inconclusive means weak or mixed curves, or effect the other way; inactive means no such curve, though single readings can be large or run the other way; the % refers to the signal ratio; further: potency means the concentration at half of the fitted maximal effect); conditions: GR-bla HeLa, beta-lactamase reporter ratio, 18 h; activation: at 62.4 µM (top of the series)
Summary of the method: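 Fluorescence intensity from LiveBLAzer B/G FRET substrate (2 h, room temperature) reports beta-lactamase expression driven by the glucocorticoid response element in GR-bla HeLa cells after 18 h compound exposure at 37 C.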

[10] = target: Glucocorticoid receptor (Homo sapiens) (UniProt P04150); test: qHTS assay to identify small molecule antagonists of the glucocorticoid receptor (GR) signaling pathway (AID 720692; active means well fitted inhibition curve with a large enough effect in the signal ratio in the repeat runs, not every such curve was filed as active; inconclusive means weak or mixed curves, or effect the other way; inactive means no such curve, though single readings can be large or run the other way; the % refers to the signal ratio)
Summary of the method: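 HeLa GR-bla cells; cmpd + dex 5 nM final, 18 h 37 C; LiveBLAzer B/G FRET substrate 2 h RT; fluorescence intensity read. Antagonist mode, qHTS.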

[11] = qHTS assay to identify small molecule antagonists of the glucocorticoid receptor (GR) signaling pathway - cell viability counter screen (AID 720693); further: nearly all actives have a fitted effect of over 55% in size
[12] = qHTS assay for identifying genotoxic compounds that show differential cytotoxicity against isogenic chicken DT40 cell lines with known DNA damage response pathways - wild type cell line (AID 743012); further: nearly all actives have a fitted effect of over 60% in size; further: potency means the concentration at half of the fitted maximal effect
Summary of the method: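 Wild type DT40, 300 cells/well, ~0.5 h settle at 37 C/5% CO2; compounds in DMSO added by pintool; 40 h at 37 C/5% CO2; CellTiter-Glo, 30 min RT; luminescence.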

[13] = qHTS assay for identifying genotoxic compounds that show differential cytotoxicity against isogenic chicken DT40 cell lines with known DNA damage response pathways - Rad54/Ku70 mutant cell line (AID 743015); further: nearly all actives have a fitted effect of over 60% in size; further: potency means the concentration at half of the fitted maximal effect
[14] = qHTS assay to identify small molecule antagonists of the androgen receptor (AR) signaling pathway - cell viability counter screen (AID 743033; further: nearly all actives have a fitted effect of over 45% in size)
[15] = qHTS assay to identify small molecule antagonists of the androgen receptor (AR) signaling pathway using the MDA cell line - cell viability counter screen (AID 743041; further: nearly all actives have a fitted effect of over 45% in size)
Summary of the method: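 Viability counter screen run alongside the AR antagonist reporter: cells seeded 5 h before compound, R1881 added, 16 h incubation at 37C without CO2, fluorescent CellTiter-Fluor signal quantified.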

[16] = qHTS assay for identifying genotoxic compounds that show differential cytotoxicity against isogenic chicken DT40 cell lines with known DNA damage response pathways - Rev3 mutant cell line (AID 743014); further: nearly all actives have a fitted effect of over 55% in size; further: potency means the concentration at half of the fitted maximal effect
[17] = target: Androgen receptor (Homo sapiens) (UniProt P10275); test: qHTS assay to identify small molecule antagonists of the androgen receptor (AR) signaling pathway (AID 743035; active means well fitted inhibition curve with a large enough effect in the signal ratio in the repeat runs, not every such curve was filed as active; inconclusive means weak or mixed curves, or effect the other way; inactive means no such curve, though single readings can be large or run the other way; the % refers to the signal ratio)
Summary of the method: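 Fluorescence from a beta-lactamase FRET substrate (LiveBLAzer B/G, 2 h, room temperature) measured inhibition of R1881-stimulated signaling in GeneBLAzer AR-UAS-bla HEK293 cells exposed to compound for 16 h at 37C.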

[18] = target: Androgen receptor (Homo sapiens) (UniProt P10275); test: qHTS assay to identify small molecule agonists of the androgen receptor (AR) signaling pathway (AID 743036; active means well fitted activation curve with a large enough effect in the signal ratio in the repeat runs, with a control signal flat, not every such curve was filed as active; inconclusive means weak or mixed curves, or effect the other way; inactive means no such curve, though single readings can be large or run the other way; the % refers to the signal ratio)
Summary of the method: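 Following a 4 h settling period, AR-UAS-bla HEK293 cells were dosed with compounds for 16 h at 37C. A 2 h room-temperature incubation with LiveBLAzer B/G FRET substrate preceded the fluorescence measurement.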

[19] = target: Androgen receptor (Homo sapiens) (UniProt P10275); test: qHTS assay to identify small molecule antagonists of the androgen receptor (AR) signaling pathway using the MDA cell line (AID 743042; further: nearly all actives have a fitted effect of over 55% in size)
Summary of the method: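 MDA-kb2 cells (human breast carcinoma, stably carrying an MMTV-luciferase reporter responsive to AR and GR) were plated at 3,000 cells/well and preincubated 5 hr at 37C, then given compound plus R1881 agonist for 16 h. ONE-Glo luminescence was read.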

[20] = target: Androgen receptor (Homo sapiens) (UniProt P10275); test: qHTS assay to identify small molecule agonists of the androgen receptor (AR) signaling pathway using the MDA cell line (AID 743040; further: nearly all actives have a fitted effect of over 20% in size)
Summary of the method: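 Luminescence from ONE-Glo, read after 30 min at room temperature, reflects MMTV-driven luciferase in MDA-kb2 cells (AR- and GR-responsive). Treatment lasted 16 h at 37C, 0% CO2.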

Glucocorticoid receptor (Homo sapiens), sequence (P04150 whole entry, looked up): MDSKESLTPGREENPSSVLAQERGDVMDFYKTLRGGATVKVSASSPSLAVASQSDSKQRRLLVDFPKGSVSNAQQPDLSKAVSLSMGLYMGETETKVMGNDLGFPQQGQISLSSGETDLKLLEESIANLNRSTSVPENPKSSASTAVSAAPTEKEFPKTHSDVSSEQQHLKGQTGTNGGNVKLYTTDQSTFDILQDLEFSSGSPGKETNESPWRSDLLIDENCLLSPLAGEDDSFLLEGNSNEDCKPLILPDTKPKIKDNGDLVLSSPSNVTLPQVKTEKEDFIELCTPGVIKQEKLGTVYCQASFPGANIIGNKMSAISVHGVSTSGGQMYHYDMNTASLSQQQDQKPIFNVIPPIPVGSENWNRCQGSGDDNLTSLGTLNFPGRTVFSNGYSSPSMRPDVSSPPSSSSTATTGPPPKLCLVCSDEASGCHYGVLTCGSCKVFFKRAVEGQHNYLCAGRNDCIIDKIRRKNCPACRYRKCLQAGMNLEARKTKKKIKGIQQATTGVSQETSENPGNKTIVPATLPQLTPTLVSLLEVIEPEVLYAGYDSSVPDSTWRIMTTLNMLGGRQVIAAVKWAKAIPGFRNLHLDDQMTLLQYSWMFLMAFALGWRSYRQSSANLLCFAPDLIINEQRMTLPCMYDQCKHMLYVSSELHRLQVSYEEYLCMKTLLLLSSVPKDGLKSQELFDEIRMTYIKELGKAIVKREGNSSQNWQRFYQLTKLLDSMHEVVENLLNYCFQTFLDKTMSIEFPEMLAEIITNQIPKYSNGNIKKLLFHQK
Androgen receptor (Homo sapiens), sequence (P10275 whole entry, looked up): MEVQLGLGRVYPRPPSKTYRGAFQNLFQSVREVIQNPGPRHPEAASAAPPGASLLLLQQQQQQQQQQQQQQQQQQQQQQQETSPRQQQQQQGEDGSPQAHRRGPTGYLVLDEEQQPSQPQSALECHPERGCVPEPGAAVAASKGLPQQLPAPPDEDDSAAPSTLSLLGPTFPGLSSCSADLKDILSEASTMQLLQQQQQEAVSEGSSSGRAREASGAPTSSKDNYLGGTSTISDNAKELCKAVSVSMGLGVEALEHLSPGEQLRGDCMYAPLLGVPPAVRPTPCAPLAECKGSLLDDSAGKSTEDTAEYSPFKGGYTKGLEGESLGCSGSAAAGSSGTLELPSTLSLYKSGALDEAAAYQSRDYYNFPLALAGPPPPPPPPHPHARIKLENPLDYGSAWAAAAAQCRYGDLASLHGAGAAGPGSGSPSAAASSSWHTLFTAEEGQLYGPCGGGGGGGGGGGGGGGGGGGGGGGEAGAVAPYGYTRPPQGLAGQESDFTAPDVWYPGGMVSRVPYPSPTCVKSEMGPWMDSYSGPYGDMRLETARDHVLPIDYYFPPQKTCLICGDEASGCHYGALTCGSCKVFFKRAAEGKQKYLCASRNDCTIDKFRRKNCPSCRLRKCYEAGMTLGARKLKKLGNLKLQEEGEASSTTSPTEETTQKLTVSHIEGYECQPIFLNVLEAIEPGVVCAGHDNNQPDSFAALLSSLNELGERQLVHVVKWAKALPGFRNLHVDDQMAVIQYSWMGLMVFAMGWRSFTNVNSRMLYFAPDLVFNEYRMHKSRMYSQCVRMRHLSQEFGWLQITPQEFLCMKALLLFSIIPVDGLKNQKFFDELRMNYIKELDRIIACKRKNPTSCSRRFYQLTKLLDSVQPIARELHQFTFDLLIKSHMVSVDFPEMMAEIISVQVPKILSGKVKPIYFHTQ

| SMILES | outcome [1] | Potency [2] | outcome [3] | outcome [4] | outcome [5] | Potency [6] | Potency [7] | Potency [8] | Potency [9] | Potency [10] | Potency [11] | Potency [12] | Potency [13] | Potency [14] | Potency [15] | Potency [16] | Potency [17] | Potency [18] | Potency [19] | Potency [20] |
| --- | --- | --- | --- | --- | --- | --- | --- | --- | --- | --- | --- | --- | --- | --- | --- | --- | --- | --- | --- | --- |
| CN(C/C=C/c1ccccc1)Cc1cccc2ccccc12 | inactive | inactive | inactive | inactive | inactive | inactive | inactive | inactive | inactive | inactive | inactive | 26.6 µM (active) | 26.6 µM (active) | inactive | inactive |  |  |  |  |  |
| CCCCCCCCCCCCCCCC(=O)OC[C@H](COP(=O)([O-])OCC[N+](C)(C)C)OC(=O)CCCCCCCCCCCCCCC | inactive | inactive | inactive | inactive | inactive | inactive | inactive | inactive | inactive | inactive | inactive | inactive | inactive | inactive | inactive | inactive | inactive | inactive | inactive |  |
| CO/N=C(\C(=O)N[C@@H]1C(=O)N2C(C(=O)O)=C(C[N+]3(C)CCCC3)CS[C@H]12)c1csc(N)n1 | inactive | inactive | inactive | inactive | inactive | inactive | inactive | inactive | inactive | inactive | inactive | inactive | inactive | inactive | inactive | inactive |  |  | inactive | inactive |
| O=C1C2CC3CC1CC(O)(C3)C2 | inactive | inactive | inactive | inactive | inactive | inactive | inactive | inactive | inactive | inactive | inactive | inactive | inactive |  | inactive | inactive |  | inactive | inactive | inactive |
| C[N+]1(CCCCC[N+]2(C)CCCC2)CCCC1 | inactive | inactive | inactive | inactive | inactive | inactive | inactive | inactive | inactive | inactive | inactive | inactive | inactive | inactive | inactive | inactive |  | inactive | inactive |  |
| O=C(O)/C=C/C(O)c1ccc(Cl)cc1 (stereo not drawn) | inactive | inactive | inactive | inactive | inactive | inactive | inactive | inactive | inactive | inactive | inactive | inactive | inactive | inactive | inactive | inactive |  |  | inactive | inactive |
| CC1(C)S[C@@H]2[C@H](NC(=O)[C@@H](NC(=O)N3CCNC3=O)c3ccccc3)C(=O)N2[C@H]1C(=O)O | inactive | inactive | inactive | inactive | inactive | inactive | inactive | inactive | inactive | inactive | inactive | inactive | inactive | inactive | inactive | inactive |  |  |  |  |
| Cc1c(N)nc([C@H](CC(N)=O)NC[C@H](N)C(N)=O)nc1C(=O)N[C@H](C(=O)N[C@H](C)[C@@H](O)[C@H](C)C(=O)N[C@H](C(=O)NCCc1nc(-c2nc(C(=O)NCCCCN=C(N)N)cs2)cs1)[C@@H](C)O)[C@@H](O[C@@H]1O[C@@H](CO)[C@@H](O)[C@H](O)[C@@H]1O[C@H]1O[C@H](CO)[C@@H](O)[C@H](OC(N)=O)[C@@H]1O)c1cnc[nH]1 | inactive | inactive | inactive | inactive | inactive | inactive | inactive | inactive | 848 nM [inconclusive] (active) and inactive | inactive | inactive | 4.22 µM (active) and 1.5 µM (active) | 211 nM (active) and 37.6 nM (active) | inactive | inactive | 1.33 µM (active) |  |  |  |  |
| CC[N+](CC)(CC)CCC(O)(c1ccccc1)C1CCCCC1 (stereo not drawn) | inactive | inactive | inactive | inactive | inactive | inactive | inactive | inactive | inactive | inactive | inactive | inactive | inactive | inactive | inactive | inactive |  |  |  |  |
| C=CC[N@@+]12CC[C@@]34c5ccccc5N5/C=C6/[C@H]7C[C@H]8[C@@]9(CC[N@@+]8(CC=C)C/C7=C/CO)c7ccccc7N(/C=C(/[C@@H](C[C@@H]31)/C(=C\CO)C2)[C@H]54)[C@@H]69 | inactive | inactive | inactive | inactive | inactive | inactive | inactive | inactive | inactive | inactive | inactive | inactive | inactive | inactive | inactive | inactive |  |  |  |  |
| O=C(O)COc1ccc(C(=O)c2cccs2)c(Cl)c1Cl | inactive | inactive | inactive | inactive | inactive | inactive | inactive | inactive | inactive | inactive | inactive | inactive | inactive | inactive | inactive | inactive |  |  | inactive |  |
| CN[C@H](CC(C)C)C(=O)N[C@H]1C(=O)N[C@@H](CC(N)=O)C(=O)N[C@H]2C(=O)N[C@H]3C(=O)N[C@H](C(=O)N[C@@H](C(=O)O)c4cc(O)cc(O)c4-c4cc3ccc4O)[C@H](O)c3ccc(c(Cl)c3)Oc3cc2cc(c3O[C@@H]2O[C@H](CO)[C@@H](O)[C@H](O)[C@H]2O[C@H]2C[C@](C)(N)C(O)[C@H](C)O2)Oc2ccc(cc2Cl)[C@H]1O (stereo partly drawn) | inactive | inactive | inactive | inactive | inactive | inactive | inactive | inactive | inactive | inactive | inactive | inactive | inactive | inactive | inactive | inactive |  |  |  |  |
